# Measured values taken from the supplement of paper PMC8728848.
# Many of the other results were omitted from the sample, so the strongest signals are more common in it than they were.
# How the values were obtained:
# Assay in all cases: glycan array binding signal (z-score within array); higher = stronger binding
# Details in all cases: glycan notation: IUPAC condensed, linker removed
# [1] = target: GlcNAc(b1-2)[GlcNAc(b1-4)]Man(a1-3)[GlcNAc(b1-4)][GlcNAc(b1-2)[GlcNAc(b1-6)]Man(a1-6)]Man(b1-4)GlcNAc(b1-4)GlcNAc
# Outline: (§1)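 Glycan array data were curated from 3228 arrays in the Consortium for Functional Glycomics database and kept only where the protein sequence was available. Glycan names were converted to IUPAC-condensed notation, and columns mapping to the same glycan were averaged. The binding signal is a within-array Z-score, averaged across arrays of the same protein sequence at different concentrations or buffers and across linkers. Negative Z-scores can be read as non-binding.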
# [2] = target: GlcNAc(b1-3)Gal
# Outline: as §1
# [3] = target: GlcNAc(b1-3)Gal(b1-4)GlcNAc
# Outline: as §1
# [4] = target: GlcNAc(b1-3)Gal(b1-4)GlcNAc(b1-3)Gal(b1-4)GlcNAc(b1-3)Gal(b1-4)GlcNAc(b1-2)[GlcNAc(b1-3)Gal(b1-4)GlcNAc(b1-3)Gal(b1-4)GlcNAc(b1-3)Gal(b1-4)GlcNAc(b1-6)]Man(a1-6)[GlcNAc(b1-3)Gal(b1-4)GlcNAc(b1-3)Gal(b1-4)GlcNAc(b1-3)Gal(b1-4)GlcNAc(b1-2)Man(a1-3)]Man(b1-4)GlcNAc(b1-4)[Fuc(a1-6)]GlcNAc
# Outline: as §1
# [5] = target: GlcNAc(b1-3)Gal(b1-4)GlcNAc(b1-3)Gal(b1-4)GlcNAc(b1-3)GalNAc
# Outline: as §1
# [6] = target: Man(a1-2)Man(a1-3)Man
# Outline: as §1
# [7] = target: Man(a1-2)Man(a1-3)[Man(a1-2)Man(a1-6)]Man(a1-6)[Man(a1-2)Man(a1-2)Man(a1-3)]Man(b1-4)GlcNAc(b1-4)GlcNAc
# Outline: as §1
# [8] = target: Man(a1-3)[Man(a1-6)]Man(a1-6)[Man(a1-2)Man(a1-3)]Man(b1-4)GlcNAc(b1-4)GlcNAc
# Outline: as §1
# [9] = target: Neu5Ac(a2-3)Gal(b1-3)GlcNAc
# Outline: as §1
# [10] = target: Neu5Ac(a2-3)Gal(b1-4)Glc
# Outline: as §1
# [11] = target: Neu5Ac(a2-3)Gal(b1-4)GlcNAc(b1-3)Gal(b1-4)GlcNAc(b1-3)GalNAc
# Outline: as §1
# [12] = target: Neu5Ac(a2-3)Gal(b1-4)[Fuc(a1-3)]GlcNAc(b1-3)GalNAc
# Outline: as §1
# [13] = target: Neu5Ac(a2-3)Gal(b1-4)[Fuc(a1-3)]GlcNAc(b1-6)[Neu5Ac(a2-3)Gal(b1-3)]GalNAc
# Outline: as §1
# [14] = target: Neu5Ac(a2-6)Gal
# Outline: as §1
# [15] = target: Neu5Ac(a2-6)Gal(b1-4)GlcNAc(b1-2)Man(a1-3)[Neu5Ac(a2-6)Gal(b1-4)GlcNAc(b1-2)Man(a1-6)]Man(b1-4)GlcNAc(b1-4)GlcNAc
# Outline: as §1
# [16] = target: Neu5Ac(a2-6)Gal(b1-4)GlcNAc(b1-3)Gal(b1-4)GlcNAc
# Outline: as §1
# [17] = target: Neu5Ac(a2-6)Gal(b1-4)GlcNAc(b1-3)Gal(b1-4)GlcNAc(b1-3)Gal(b1-4)GlcNAc(b1-2)Man(a1-3)[Neu5Ac(a2-6)Gal(b1-4)GlcNAc(b1-3)Gal(b1-4)GlcNAc(b1-3)Gal(b1-4)GlcNAc(b1-2)Man(a1-6)]GalNAc
# Outline: as §1
binder,measurement,setting,value
PX9961U-pdi-543-24-543 (Parabacteroides distasonis) (protein) EEPVGEFLPGQVESEENIEGIVTGAYAVLDGYYASDAINSGCSNWQFGDVVSDDAYKGGGGTGDQNQIHLMEIFNANPTGIDFEARWAALYEGIKRCNQAIRLLNGSEVKNKEQRLAEMRFLRGHYYFNLKIIYNQIPWIDETLVDPNEYNKKSNIEFSSDQLWEKILEEFSAAYKVLPESQADYGRPTKMAARAYMAKVYLYQSKWKECLEACDEVIQSGKYELFPDFRNVFLPENDNCSEIIFAIQLSINDGSPNNENGSYGDRLLPPGGPYPVYGFLRPTQNLVNAYKTDVKGLPYNDGKDVSENDYVDVRLDHTLARPNIPFMDVQLYDWTPREASVYGPYSPKKRLVSLNSTYYSPIWPYVNALNFYVIRYADLLLWRAEAAIETGDLETGRKYINMIRERAKNTQHVKTMDQSQDAANYKVGVYDEPFKSKNEAVQALRMERRLEMAHEGIRFFDLVRWGVADEVINAYIAKEKVFRSHLQNAHFVKGKHEYFPIPQSMIDICGTEVMKQNPGY,glycan array binding signal (z-score),[1],-0.386
same,glycan array binding signal (z-score),[2],-0.394
same,glycan array binding signal (z-score),[3],-0.432
same,glycan array binding signal (z-score),[4],-0.308
same,glycan array binding signal (z-score),[5],-0.417
same,glycan array binding signal (z-score),[6],-0.489
same,glycan array binding signal (z-score),[7],-0.408
same,glycan array binding signal (z-score),[8],6.64
same,glycan array binding signal (z-score),[9],-0.408
same,glycan array binding signal (z-score),[10],-0.368
same,glycan array binding signal (z-score),[11],-0.376
same,glycan array binding signal (z-score),[12],3.69
same,glycan array binding signal (z-score),[13],1.28
same,glycan array binding signal (z-score),[14],-0.428
same,glycan array binding signal (z-score),[15],-0.347
same,glycan array binding signal (z-score),[16],-0.364
same,glycan array binding signal (z-score),[17],0.5
